{"source": "PubChem BioAssay (Tox21)", "note": "Results filed as inconclusive are left out. A call without a number means that no potency is given here. Active and inactive are the calls of the source. Calls follow the shape of the dose curve; as a rule, active = well fitted cell-killing curve with a large enough effect in the repeat runs (not every such curve was filed as active); inconclusive = weak or mixed curves, or effect the other way; inactive = no such curve, though single readings can be large or run the other way. Potency is read from the fitted curve at half-maximal effect."}
{"assay": "qHTS assay to identify small molecule antagonists of the estrogen related receptor signaling pathway with the pleiotropic PPARgamma coactivator (PGC) from Tox21 10K library - cell viability counter screen (AID 1224840); also: nearly all actives have a fitted effect of over 40% in size", "conditions": "PGC/ERR reporter cells viability, CellTiter-Fluor, 17.5 h; series mostly up to 92.4 µM", "excerpt": "National Center for Advancing Translational Sciences [NCATS]\nNIH Chemical Genomics Center [NCGC]\nU.S. Environmental Protection Agency [EPA]\nNational Institutes of Environmental Health Sciences [NIEHS]\nNational Toxicology Program [NTP]\nU.S. Food and Drug Administration [FDA]\nEstrogen related receptors (ERRs), the first orphan nuclear receptors discovered, play an important role in the control of cellular energy metabolism. ERRs are required for high-energy production in response to the environmental challenges. The pleiotropic PPARgamma coactivator (PGC) is a major partner of ERR and a key regulator in energy homeostasis. Together they have been implicated in the etiology of metabolic disorders such as Type 2 diabetes and metabolic syndrome. ERR-alpha was also identified as an adverse marker for breast cancer progression; ERR-alpha-positive tumors have a poor prognosis. To screen and to identify environmental compounds that perturb the ERR and PGC/ERR signaling pathways could provide valuable information for potential therapeutic or preventive measures in the treatment of metabolic disease. To differentiate true PGC/ERR antagonists or agonist from cytotoxic substances, the assay is multiplexed with cell viability assay.\nTox21 Assay Protocol Summary:\nThe PGC/ERR cells were dispensed at 2,000 cells/5 ul/well in 1536-well white plates using a Multidrop dispenser. After the assay plates were incubated at a 37 C/5% CO2 incubator for 6 hours, 23 nL of compounds dissolved in DMSO, positive and negative controls or DMSO only was transferred to the assay plate by a pin tool. The plates were incubated at 37 C for 17.5 hours. 1 ul/well of CellTiter-Fluor reagent was added into the assay plates using a Flying Reagent Dispenser. After 30-minute incubation at 37 C/5% CO2, the fluorescence intensity in the plates was measured using a ViewLux plate reader."}
{"smiles": "Cc1ccc(C(C)c2ccc(C)c(C)c2)cc1C", "Potency": "inactive"}
{"smiles": "O=CNc1ccccc1", "Potency": "inactive"}
{"smiles": "CCCCOC(O)CC", "note": "(stereo not given)", "Potency": "inactive"}
{"smiles": "CCCCCCCCN(C)C", "Potency": "inactive"}
{"smiles": "CC1(C)[C@H]2CC[C@]1(C)[C@H](O)C2", "Potency": "inactive"}
{"smiles": "CN(C)CCCOc1nn(Cc2ccccc2)c2ccccc12", "Potency": "inactive"}
{"smiles": "CN(C)C/C=C(/c1ccc(Br)cc1)c1cccnc1", "Potency": "inactive"}
{"smiles": "O=C1c2cccc(O)c2C(=O)c2c(O)cc(CO)cc21", "Potency": "inactive"}
{"smiles": "CCCCCCCCCC=O", "Potency": "inactive"}
{"smiles": "O=c1c2ccccc2nnn1CCl", "Potency": "inactive"}
{"smiles": "Cc1cc(C)c(S(=O)(=O)O)cc1N=Nc1cc(S(=O)(=O)O)c2ccccc2c1O", "Potency": "34.4 µM (active)"}
{"smiles": "CCOC(=O)C1=C(C)NC(C)=C(C(=O)OC)C1c1cccc([N+](=O)[O-])c1", "note": "(stereo not given)", "Potency": "inactive"}
{"smiles": "CC(C)(Oc1ccc(Cl)cc1)C(=O)OCCCOC(=O)C(C)(C)Oc1ccc(Cl)cc1", "Potency": "inactive"}
{"smiles": "CC(C)(C)C(=O)OCOP(=O)(COCCn1cnc2c(N)ncnc21)OCOC(=O)C(C)(C)C", "Potency": "inactive"}
{"smiles": "CC(C)CCCC(C)CCO", "note": "(stereo not given)", "Potency": "inactive"}
{"smiles": "NCc1ccccc1", "Potency": "inactive"}
{"smiles": "CCCCC(CC)COCCCN", "note": "(stereo not given)", "Potency": "inactive"}
{"smiles": "CC(Cc1cccc(C(F)(F)F)c1)NCCOC(=O)c1ccccc1", "note": "(stereo not given)", "Potency": "inactive"}
{"smiles": "CC(C)c1ccccc1C(C)C", "Potency": "inactive"}
{"smiles": "CCCCCCCC/C=C\\CCCCCCCC(N)=O", "Potency": "inactive"}
{"smiles": "CC(CN)CCCN", "note": "(stereo not given)", "Potency": "inactive"}
{"smiles": "CC(C)(C)c1cc(CCC(=O)OCC(COC(=O)CCc2cc(C(C)(C)C)c(O)c(C(C)(C)C)c2)(COC(=O)CCc2cc(C(C)(C)C)c(O)c(C(C)(C)C)c2)COC(=O)CCc2cc(C(C)(C)C)c(O)c(C(C)(C)C)c2)cc(C(C)(C)C)c1O", "Potency": "inactive"}
{"smiles": "CC(=O)/C=C/C1C(C)=CCCC1(C)C", "note": "(stereo not given)", "Potency": "inactive"}
{"smiles": "CCCC[C@H]1CN(CC2CCOCC2)C(=O)OC12CCN(C1(C)CCN(C(=O)c3c(C)ncnc3C)CC1)CC2", "Potency": "inactive"}
{"smiles": "S=C(S)NCCNC(=S)S", "Potency": "inactive"}
{"smiles": "O=C(O)Cn1c(C(=O)Nc2nc(-c3ccccc3Cl)cs2)cc2ccccc21", "Potency": "inactive"}
{"smiles": "Cc1c(Cn2ccnc2)c2ccccc2n1CCC(=O)O", "Potency": "inactive"}
{"smiles": "NC(N)=NN=C(/C=C/c1ccc([N+](=O)[O-])o1)/C=C/c1ccc([N+](=O)[O-])o1", "Potency": "2.98 µM (active)"}
{"smiles": "Nc1nc(CC(=O)O)cs1", "Potency": "inactive"}
{"smiles": "CN(C)CC/C=C1\\c2ccccc2COc2ccccc21", "Potency": "inactive"}
{"smiles": "N=C(N=C(N)N)N1CCOCC1", "Potency": "inactive"}
{"smiles": "Cc1cccc(Oc2ccccc2)c1", "Potency": "inactive"}
{"smiles": "CC(=O)N(CC(=O)N(C)C)c1ccccc1", "Potency": "inactive"}
{"smiles": "COCCO", "Potency": "inactive"}
{"smiles": "CC(C)CCCCCCOC(=O)c1ccc(C(=O)OCCCCCCC(C)C)c(C(=O)OCCCCCCC(C)C)c1", "Potency": "inactive"}
{"smiles": "CCCCOC(=O)/C=C\\C(=O)OCCCC", "Potency": "inactive"}
{"smiles": "COC(Cc1ccccc1)OC", "Potency": "inactive"}
{"smiles": "CCCCCCc1ccc(N)cc1", "Potency": "inactive"}
{"smiles": "Nc1nc(N)c(-c2ccccc2)s1", "Potency": "inactive"}
{"smiles": "O=C(O)[C@@H]1[C@H]2C[C@H]3c4[nH]c5ccccc5c4CCN3C[C@@H]2CC[C@@H]1O", "Potency": "inactive"}
